# GALK inhibitor – inhibitors of human galactokinase; Potency, µM (top dose mostly 57.5 µM), inactives show at the top dose activity change, negative = inhibition, most hits filed as inhibitors; Purified GALK, Kinase-Glo residual ATP luminescence; 270,000 tested, 0.007% active; P51570; note: potency is the fitted concentration of half-maximal effect
#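 Compounds were pin-transferred into ATP buffer (35 uM final), then GALK plus galactose (5 nM, 100 uM final) was added. After 1 h at room temperature, Kinase-Glo Plus was added and luminescence read after 10 min.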
# TrxR1 inh – blocks rat thioredoxin reductase 1; O89049; recombinant rTrxR1, NADPH fluorescence consumption, selenite substrate; Potency, µM (top dose mostly 114 µM), for inactives: at the top dose activity change, negative = inhibition, hits mostly inhibitors; 390,000 tested, 1% active; AID 588453; note: potency is the fitted concentration of half-maximal effect; nearly all actives have a fitted effect of over 65% in size
#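 Rat TrxR1 (90 nM in the dispensed reagent) was pre-reduced with 400 uM NADPH for 5 min at room temperature, then incubated with compound for 15 min. After 400 uM selenite was added, NADPH fluorescence (Ex 340/Em 450 nm) was followed for 8 min.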
# TrxR1 substrate – rat thioredoxin reductase 1 substrate activity. O89049. purified TrxR1 substrate turnover, NADPH consumption readout. Potency, µM (top dose mostly 114 µM), without a hit: at the highest dose activity change, negative = substrate turnover. 390,000 tested, 0.01% active. AID 588456; note: potency is the fitted concentration of half-maximal effect; nearly all actives have a fitted effect of over 50% in size
#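 Rat TrxR1, dispensed at 90 nM, was prereduced with 400 uM NADPH (final) for 5 min at ~22 deg C, then incubated with compound 15 min before 400 uM selenite. A first-read NADPH fluorescence drop versus no-compound background flagged substrates.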
# FBPA coupling cs – counter-screen for Giardia aldolase inhibitors: coupling enzyme system. AID 2472. 290,000 tested, 0.67% active. coupling enzyme system counterscreen, AmpLite Red fluorescence. activity change, negative = inhibition, % at 58.2 µM, hits read low; in the data active = activity change below about -30%
#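 Counterscreen lacking aldolase: glyceraldehyde-3-phosphate coupling-enzyme reagent preincubated 10 min at RT with compound (at 57.5 uM final), then substrate/coupling system with AmpLite Red added; fluorescence read at 525/598 nm after 20 min RT.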
# USP1 inh – USP1/UAF1 (human) deubiquitinase inhibition; recombinant USP1/UAF1, Ub-Rhodamine cleavage fluorescence; Potency, µM (top dose mostly 57.1 µM), inactives show at the top dose activity change, negative = inhibition, hits mostly inhibitors; 390,000 tested, 0.23% active; O94782; note: potency is the fitted concentration of half-maximal effect; nearly all actives have a fitted effect of over 60% in size
# Target sequence (O94782 whole entry, looked up): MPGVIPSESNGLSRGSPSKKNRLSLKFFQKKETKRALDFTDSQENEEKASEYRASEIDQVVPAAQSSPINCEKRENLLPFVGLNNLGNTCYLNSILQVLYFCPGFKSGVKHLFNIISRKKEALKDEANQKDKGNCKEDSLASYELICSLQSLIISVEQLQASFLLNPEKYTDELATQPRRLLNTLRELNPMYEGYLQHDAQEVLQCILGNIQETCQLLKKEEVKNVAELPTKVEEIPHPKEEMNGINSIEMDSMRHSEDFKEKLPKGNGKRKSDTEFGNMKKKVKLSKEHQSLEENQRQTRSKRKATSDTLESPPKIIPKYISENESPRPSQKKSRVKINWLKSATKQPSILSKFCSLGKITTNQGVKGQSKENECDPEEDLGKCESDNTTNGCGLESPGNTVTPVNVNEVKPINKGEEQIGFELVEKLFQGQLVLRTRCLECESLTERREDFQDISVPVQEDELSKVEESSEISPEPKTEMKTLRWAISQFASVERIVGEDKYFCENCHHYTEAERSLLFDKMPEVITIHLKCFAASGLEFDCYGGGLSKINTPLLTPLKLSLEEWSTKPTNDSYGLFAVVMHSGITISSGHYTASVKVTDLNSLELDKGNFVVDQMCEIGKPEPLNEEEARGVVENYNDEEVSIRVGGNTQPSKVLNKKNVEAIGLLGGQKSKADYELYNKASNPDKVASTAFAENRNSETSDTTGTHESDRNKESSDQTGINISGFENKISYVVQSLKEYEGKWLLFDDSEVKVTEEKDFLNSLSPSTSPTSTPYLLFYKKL
#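 USP1/UAF1 complex at 1 nM was preincubated with compound for 15 min at room temperature, then Ub-Rho substrate (150nM final) was added. Fluorescence (480/540 nm) was read kinetically, 6 reads every 60 seconds.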
# The depositor's hits bear a star; ? = inconclusive; . = not tested or not shown; ! = not active in a repeat; [ ] = remark or other dose. In the library only some 1.5% were active in any assay of this set; here they are far more common. Unless noted, calls come from the whole dose curve; as a rule, active = well fitted curve in the direction sought with a large enough effect; inconclusive = small, poorly fitted or top-dose-only effect, or another doubt; inactive = no such curve, though single readings can be large; an effect the other way counts as inactive or inconclusive. % is set by controls: 0 for no effect and ±100 for the full control effect.
SMILES,GALK inhibitor,TrxR1 inh,TrxR1 substrate,FBPA coupling cs,USP1 inh
c1ncc(CCCC2CCNCC2)[nH]1,.,.,.,0,.
CCC(=O)N(CCC(c1ccccc1)c1ccco1)Cc1cccs1 (stereo not given),0%,-40%[57.1 µM],9%[11.4 µM],5,-20%
O=[N+]([O-])c1ccc2c(c1)C=C/C2=C\c1ccc(C=S)cc1,.,-27%,0%,.,.
CCOC(=O)c1cc(OCc2csc(-c3ccccc3)n2)cc(C(=O)OCC)c1,.,13%,1%,.,.
S=Cc1ccc(/C=C/c2ccnc3ccccc23)cc1,.,6%,-3%,.,.
c1cncc(-c2nc(-c3ccco3)cs2)c1,1%,35µM*,13%[57.1 µM],-4,3%
CCOc1ccc(CCNC(=O)CS(=O)Cc2nc(-c3ccc(OC)c(OC)c3)oc2C)cc1OCC (stereo not given),-7%,0%,-2%,.,-10%
CC(C)COc1ccc(C(=O)CCN2CCCCC2)cc1,3%,1.4µM*,-10%,3,-18%
N#C/C(=C\c1ccc(N2CCOCC2)o1)c1nc2ccccc2[nH]1,.,?,6%[57.1 µM],-49*,25µM*
CCOC(=O)CSc1nc2ccc(N3CCOCC3)cc2c(=O)n1Cc1ccc2c(c1)OCO2,-4%,.,.,-31*,.
COc1cccc(OCCSc2nnc3sc4ccccc4n23)c1,0%,3%,-6%,-42*,6%
CC(C)(C)n1ncc2c(=O)n(Cc3ccc(OC(F)(F)F)cc3)cnc21,.,0%,-10%,.,.
CS(=O)(=O)c1ncc(Cl)c(C(=O)Nc2ccc(OC(F)F)cc2)n1,4%,40µM*,-13%,5,-12%
CCn1c(SCC(=O)c2ccc3c(c2)OCCO3)nnc1-c1ccco1,2%,50µM*,1%,-3,-7%
C[C@@H]1O[C@H](O[C@@H]2C(O)[C@H](O)[C@@H](CO)O[C@H]2Oc2cc(O)c3c(=O)cc(-c4ccc(O)cc4)oc3c2)[C@H](O)[C@H](O)[C@H]1O (stereo not given in full),.,.,.,3,.
CCn1c(SCC(=O)Nc2sc3c(c2C#N)CCCC3)nnc1-c1ccco1,1%,1%,1%,-40*,-17%
COc1cc(N(C)C)c(OC)cc1C=O,.,-14%,-11%,.,.
S=C(Nc1ccccc1)Nc1ccc2cn[nH]c2c1,-1%,-22%,6%,-39*,-18%
Cc1ccc(S(=O)(=O)c2nc(-c3ccccc3)oc2N2CCCC2)cc1,.,6.3µM*,9%,.,-14%
CCN(CC)/[N+]([O-])=N/Oc1cc(O/N=[N+](\[O-])N(C)C)c([N+](=O)[O-])cc1[N+](=O)[O-],.,11µM*,-10%,0,.
COc1ccc(Nc2ccc(Nc3ccc(OC)cc3)nn2)cc1,-2%,10%,-2%,2,1%
O=C([C@@H]1CC=C[C@@H]2CCN(C3CCCCC3)C(=O)[C@@H]21)N1CCOCC1,.,4%,-1%,.,.
CN(C)/[N+]([O-])=N/Oc1ccc([N+](=O)[O-])cn1,.,2%,-1%,.,.
O=C(/C=C/c1ccco1)N(Cc1ccccc1)C1CCS(=O)(=O)C1 (stereo not given),-1%,-76%,6%[11.4 µM],2,6%
CN(C)c1ccc(/C=C(\C#N)C(=O)c2ccccc2)cc1,.,7%,-13%,3,14µM*
SMILES,GALK inhibitor,TrxR1 inh,TrxR1 substrate,FBPA coupling cs,USP1 inh
COc1ccc(CCn2c3c(c(=O)[nH]c2=S)CN(CC(C)C)CN3)cc1OC,.,?,-9%,.,.
O=S1(=O)CCOC[C@H](c2ccccc2)N1Cc1ccc(Cl)cc1Cl,.,18%,-2%,.,.
CCn1c([N+](=O)[O-])nc2c1c(=O)[nH]c(=O)n2C,1%,?,-1%,-38*,-18%
COCCn1c(N)c(S(=O)(=O)c2cccs2)c2nc3ccccc3nc21,-4%,29%,595%,-33*,?
C=CC1=C2C=C(C3CC3)N(Cc3ccc4c(c3)OCO4)C=C2C(=O)C(C)(OC(=O)c2ccco2)C1=O (stereo not given),.,.,.,-6,.
O=C1C=C(C2OC(CO)C(O)C2O)C(=O)N1 (stereo not given),.,7.1µM*,4%,.,-10%
COc1ccc(C(C)=O)cc1COC(=O)c1c(C)noc1C,1%,35µM*,-5%,0,-7%
COC(=O)c1nc(N2CCN(S(=O)(=O)c3ccc(C)cc3)CC2)c2ccccc2n1,.,?,-7%,.,.
NC(=O)c1c(N)sc2c1CCCC2,1%,50µM*,4%,-20,-25%
CC(=O)Nc1ccc(N/C=C2/CCCC2=O)cc1,3%,?,?,-1,-17%
Cc1ccc(CN(C)C(=O)C2CCC(=O)N(CCc3ccccc3)C2)o1 (stereo not given),.,40µM*,9%,0,-13%
Cc1cc2ccccn2c1C(=O)c1ccc(Cl)c([N+](=O)[O-])c1,-4%,-2%,-9%,-3,-2%
Cc1ccc(C)n1-c1sccc1C(=O)O,-3%,50µM*,-7%,0,?
CCOC(=O)c1cnc2ccc(Cl)cc2c1NCCN(C)C,1%,9%[57.1 µM],7%[57.1 µM],-57*,-11%
CC(=O)c1ccc(-n2c(CCC(=O)O)ccc2-c2ccccc2)cc1,5%,?,3%,14,-11%
Cc1ccc(NC(=O)CSC2=C(C#N)C(c3ccc4c(c3)OCO4)C3=C(CCCC3=O)N2)c(C)c1 (stereo not given),1%,28µM*,-4%,-1,-24%
c1ccc(-c2cnn3c(-c4ccccc4)c(-c4ccccc4)nc3n2)cc1,1%,-14%,-9%,-1,1.4µM*
CCc1ccc(S(=O)(=O)/N=C2\C=C(NS(=O)(=O)c3ccccc3)C(=O)c3ccccc32)cc1,1%,?,-14%,-34*,25µM*
Cc1ccccc1-c1ccc(C(=O)NCc2ccccc2)o1,.,27%[57.1 µM],25%[57.1 µM],0,13%
Brc1ccc(-c2cn3c(n2)CCc2ccc4cccnc4c2-3)cc1,2%,12%,35%,-31*,-21%
CCN(CC)CCN1C(=O)C(O)=C(C(=O)c2cccs2)C1c1ccc(C)o1 (stereo not given),0%,16µM*,3%[57.1 µM],-6,1%
C/C=C/c1ccc2oc(-c3ccc(O)cc3)c(C)c2c1,.,.,.,3,.
CCOC(=O)c1c(C)oc2c1cc(O)c1ccccc12,-5%,13%[57.1 µM],12%[57.1 µM],-14,-1%
COc1ccc(-c2nc3c(c4c2C[C@H](c2ccccc2)OC4)CN(S(=O)(=O)c2ccc(NC(C)=O)cc2)CC3)c(C)c1,.,.,.,3,.
CN(C)CCc1cc2c(c3c1ccc1ccccc13)OCO2,-6%,24%,20%,-36*!,-11%
CC(=O)c1ccc(NC(=S)NC(=O)/C=C/c2ccco2)cc1,-2%,?,-6%,5,-1%
O=C(c1ccccc1F)N(Cc1cccnc1)Cc1cc2cc3c(cc2[nH]c1=O)OCCO3,8%,-3%,33%,-2,-6%

# Source: PubChem
